Here are results for 24 compounds from PubChem BioAssay AID652062 (Broad Institute, 2013).

Each structure is given as a SMILES string. Among all 1,400 compounds or so, about 1,100 (79%) were called active.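 How the source made its calls: active means fitted half-maximal concentration of a falling signal no higher than twice the top valid dose in every test run; inconclusive means runs disagree, or flat partial inhibition, or poor fit; inactive means every run inactive: flat, wrong direction, or potency beyond limit.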 So high a share suggests a set chosen from earlier hits. These entries were drawn from the full list. Measured potencies and affinities stand elsewhere.

A short description of this test: inhibitors of clade B AD8 Env fusion, dose response, cell-based, cherry-pick (AID 652062). To be noted: HeLa-AD8 Env / CEM-CCR5 cell fusion, luciferase; at 35 µM (top of the series) unless noted.
Turning to `CCCN1[C@H](C(=O)N[C@@H](C)c2ccccc2)[C@@H](CO)[C@@H]2Cn3c(ccc(-c4cccc(F)c4)c3=O)[C@@H]21`, the activity change, negative = inhibition came to 99.2%.
Next, `Cc1nc2ccccc2c2oc(C(=O)NCc3ccc4c(c3)OCO4)cc12`: -50%; `CCc1ccc(-c2nc(CN3CCC(C(=O)NCCc4ccc(OC)c(OC)c4)CC3)c(C)o2)cc1`: -25.1%; `COc1ccc(S(=O)(=O)N[C@H]2C=C[C@H](CC(=O)N3CCN(c4ccccc4)CC3)O[C@@H]2CO)cc1`: -26.4%.
With `O=C(Cc1ccccc1)N[C@@H]1C=C[C@H](CC(=O)N2CCCCC2)O[C@@H]1CO` the figure was -10.8%; with `Cc1ccc(S(=O)(=O)N[C@@H]2CC[C@H](CCNC(=O)c3ccccc3F)O[C@H]2CO)cc1`, 23.6%; with `CC(C)CN(C(=O)c1ccc(S(=O)(=O)N2CCCCC2)cc1)C1CCS(=O)(=O)C1` (centres undefined), -25.2%.
With `COCc1[nH]nc2c1C(c1ccc(F)cc1)N(Cc1ccccc1)C2=O` (centres undefined) the figure was 11.7%; with `O=C(Nc1ccc(F)cc1)Nc1ccc2c(c1)[C@H]1C[C@@H](CC(=O)N3CCCCC3)O[C@H](CO)[C@H]1O2`, 57.6%; with `CS(=O)(=O)N(Cc1ccc(Cl)cc1)c1ccc(C(=O)NCCC2=CCCCC2)cc1`, -7.87%.
With `CC(=O)OC1c2ccccc2C(=O)N1c1ccccc1C` (centres undefined), the activity change, negative = inhibition is -15.7%.
Next, `Cc1ccc(C2CC(=O)c3cnc(N4CCc5ccccc5C4)nc3C2)cc1` (centres undefined): 0.787%; `CN1C(=O)c2cc(NC(=O)NC3CCCC3)ccc2OC[C@@H]2O[C@H](CC(=O)NC3CCC3)CC[C@@H]21`: -5.79%.
With `COCC(=O)Nc1ccc2c(c1)C(=O)N(C)[C@H]1CC[C@H](CC(=O)NC3CCCC3)O[C@H]1CO2` the figure was 17%; with `Cc1nn(C)cc1NC(=O)C[C@H]1CC[C@@H]2[C@@H](COc3ccc(NC(=O)C4CCC4)cc3C(=O)N2C)O1`, -24.8%.
With `CCNC(=O)C[C@H]1CC[C@@H]2[C@@H](COc3ccc(NC(=O)Cc4cccs4)cc3C(=O)N2C)O1` the figure was 66.7%.
For the compound `CCNC(=O)Nc1ccc2c(c1)C(=O)N(C)[C@@H]1CC[C@@H](CC(=O)NCC3CCCCC3)O[C@@H]1CO2`, the activity change, negative = inhibition is -14.5%.
With `COc1ccc(NC(=O)C(=O)NCC2CCCN2S(=O)(=O)c2cccs2)cc1` (centres undefined) the figure was 23.4%; with `COc1ccc(OC)c(NC(=O)COc2ccc3c(c2)CCC3)c1`, 43.3%.
Next, `COc1ccccc1CCNCc1ccc(OC)c(OCc2ccccc2)c1`: 45.9% [at 16 µM]; `O=C(NCCCc1nc2ccccc2[nH]1)c1ccco1`: -25.6%.
With `C[C@H](O)[C@@H]1C(=O)N2CCc3c([nH]c4cccc(-c5ccccc5)c34)[C@@H]2C[C@@H]1N(C)C(=O)OCc1ccccc1` the figure was -17.1%; with `C=C(C)CN(CC)c1nc(N)c2c(N)nc3c(c2c1C#N)CC(=O)N3C12CC3CC(CC(C3)C1)C2`, 27.3%.
Consider `COC(=O)[C@@]1(Cc2ccc(F)cc2)[C@H]2c3cc(C(=O)N(C)C)n(CCO)c3C[C@H]2CN1C(=O)c1ccccc1`, for which the activity change, negative = inhibition was 39.7%.
